# Assay results taken from ChEMBL document CHEMBL1961873, “Compounds: GSK PKIS; Assays: Nanosyn kinase panel” (2012).
# Legend:
# [1] = target: T1, Inhibitor of nuclear factor kappa-B kinase subunit epsilon (Homo sapiens) (UniProt Q14164); details: at 1 µM;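 further: reported values are averaged percent inhibition figures against human IKKε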
# T1 sequence (whole entry): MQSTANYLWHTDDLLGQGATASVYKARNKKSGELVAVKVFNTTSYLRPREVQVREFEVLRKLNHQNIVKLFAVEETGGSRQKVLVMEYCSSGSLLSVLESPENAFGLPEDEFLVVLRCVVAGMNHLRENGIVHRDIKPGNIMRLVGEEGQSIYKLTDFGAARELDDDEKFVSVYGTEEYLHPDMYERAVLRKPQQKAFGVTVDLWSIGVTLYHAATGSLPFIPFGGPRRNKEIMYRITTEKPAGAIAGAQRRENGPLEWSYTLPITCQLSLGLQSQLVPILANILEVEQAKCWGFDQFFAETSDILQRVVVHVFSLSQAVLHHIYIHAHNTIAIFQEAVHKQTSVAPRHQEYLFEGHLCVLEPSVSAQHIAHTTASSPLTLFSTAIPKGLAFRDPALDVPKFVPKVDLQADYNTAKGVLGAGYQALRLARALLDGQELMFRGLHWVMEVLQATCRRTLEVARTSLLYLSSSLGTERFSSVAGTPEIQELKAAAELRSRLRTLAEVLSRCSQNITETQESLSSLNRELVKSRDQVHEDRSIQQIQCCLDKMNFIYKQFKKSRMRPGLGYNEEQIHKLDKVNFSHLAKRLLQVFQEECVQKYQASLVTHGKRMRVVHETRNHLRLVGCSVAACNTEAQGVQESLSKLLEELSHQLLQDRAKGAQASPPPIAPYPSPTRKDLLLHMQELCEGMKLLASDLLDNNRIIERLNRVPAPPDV
# [2] = target: T2, Serine/threonine-protein kinase Nek1 (Homo sapiens) (UniProt Q96PY6); details: at 0.1 µM
# T2 sequence (whole entry): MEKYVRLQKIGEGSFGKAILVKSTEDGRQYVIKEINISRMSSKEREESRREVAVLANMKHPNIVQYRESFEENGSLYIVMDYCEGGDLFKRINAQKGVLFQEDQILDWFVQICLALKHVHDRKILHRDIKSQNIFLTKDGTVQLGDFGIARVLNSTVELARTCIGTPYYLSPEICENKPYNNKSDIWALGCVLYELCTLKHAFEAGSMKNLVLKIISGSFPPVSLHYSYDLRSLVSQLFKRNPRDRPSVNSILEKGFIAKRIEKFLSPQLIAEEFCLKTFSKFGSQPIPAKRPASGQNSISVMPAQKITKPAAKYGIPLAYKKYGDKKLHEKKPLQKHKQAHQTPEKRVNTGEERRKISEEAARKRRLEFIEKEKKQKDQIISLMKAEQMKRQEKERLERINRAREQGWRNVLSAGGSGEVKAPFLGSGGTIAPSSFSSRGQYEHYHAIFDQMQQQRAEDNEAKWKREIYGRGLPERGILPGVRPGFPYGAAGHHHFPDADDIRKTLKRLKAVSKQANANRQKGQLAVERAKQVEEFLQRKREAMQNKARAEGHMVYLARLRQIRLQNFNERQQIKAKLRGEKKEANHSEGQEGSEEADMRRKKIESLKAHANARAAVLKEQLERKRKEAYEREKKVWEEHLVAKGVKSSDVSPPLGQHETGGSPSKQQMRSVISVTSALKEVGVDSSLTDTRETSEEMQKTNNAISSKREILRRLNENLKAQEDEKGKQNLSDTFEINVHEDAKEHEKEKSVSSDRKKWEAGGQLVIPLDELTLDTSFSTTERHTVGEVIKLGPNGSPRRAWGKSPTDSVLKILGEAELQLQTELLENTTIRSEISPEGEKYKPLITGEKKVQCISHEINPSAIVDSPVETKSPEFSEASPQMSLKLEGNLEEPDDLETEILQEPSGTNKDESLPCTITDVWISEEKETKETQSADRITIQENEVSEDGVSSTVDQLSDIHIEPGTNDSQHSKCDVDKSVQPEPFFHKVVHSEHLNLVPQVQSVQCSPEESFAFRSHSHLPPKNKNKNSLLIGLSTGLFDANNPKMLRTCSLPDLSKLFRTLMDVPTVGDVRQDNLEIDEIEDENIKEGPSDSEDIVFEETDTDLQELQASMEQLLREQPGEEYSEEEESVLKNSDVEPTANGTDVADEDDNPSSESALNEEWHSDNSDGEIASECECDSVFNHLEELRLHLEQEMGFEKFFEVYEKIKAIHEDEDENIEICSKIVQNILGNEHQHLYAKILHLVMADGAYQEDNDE
# [3] = target: T2, Serine/threonine-protein kinase Nek1 (Homo sapiens); details: at 1 µM
# [4] = target: T3, Serine/threonine-protein kinase Nek2 (Homo sapiens) (UniProt P51955); details: at 0.1 µM
# T3 sequence (whole entry): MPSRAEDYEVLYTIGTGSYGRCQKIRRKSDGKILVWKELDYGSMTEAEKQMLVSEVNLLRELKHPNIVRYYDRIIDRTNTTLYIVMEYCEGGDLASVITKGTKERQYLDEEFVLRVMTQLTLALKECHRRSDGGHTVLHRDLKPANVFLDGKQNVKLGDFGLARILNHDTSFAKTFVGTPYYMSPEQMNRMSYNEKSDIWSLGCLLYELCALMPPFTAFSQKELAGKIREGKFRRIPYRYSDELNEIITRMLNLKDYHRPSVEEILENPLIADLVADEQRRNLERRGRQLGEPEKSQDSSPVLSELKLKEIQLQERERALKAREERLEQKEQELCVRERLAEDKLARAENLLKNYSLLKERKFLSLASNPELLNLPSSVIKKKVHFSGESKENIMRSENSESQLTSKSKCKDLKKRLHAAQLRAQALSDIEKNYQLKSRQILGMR
# [5] = target: T3, Serine/threonine-protein kinase Nek2 (Homo sapiens); details: at 1 µM
# [6] = target: Serine/threonine-protein kinase Nek6 (Homo sapiens) (UniProt Q9HC98); details: at 0.1 µM
# Chain of Serine/threonine-protein kinase Nek6 (Homo sapiens) (Q9HC98 whole entry): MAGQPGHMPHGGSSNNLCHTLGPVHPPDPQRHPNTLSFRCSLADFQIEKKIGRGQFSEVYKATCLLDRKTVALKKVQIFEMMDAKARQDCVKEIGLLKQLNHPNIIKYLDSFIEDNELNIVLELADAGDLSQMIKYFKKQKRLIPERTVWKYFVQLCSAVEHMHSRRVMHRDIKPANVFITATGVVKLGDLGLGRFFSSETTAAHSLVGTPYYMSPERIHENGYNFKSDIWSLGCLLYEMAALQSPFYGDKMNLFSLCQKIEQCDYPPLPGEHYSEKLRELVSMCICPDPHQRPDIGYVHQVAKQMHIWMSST
# [7] = target: Serine/threonine-protein kinase Nek6 (Homo sapiens) (UniProt Q9HC98); details: at 1 µM
# [8] = target: Serine/threonine-protein kinase Nek7 (Homo sapiens) (UniProt Q8TDX7); details: at 0.1 µM
# Chain of Serine/threonine-protein kinase Nek7 (Homo sapiens) (Q8TDX7 whole entry, looked up): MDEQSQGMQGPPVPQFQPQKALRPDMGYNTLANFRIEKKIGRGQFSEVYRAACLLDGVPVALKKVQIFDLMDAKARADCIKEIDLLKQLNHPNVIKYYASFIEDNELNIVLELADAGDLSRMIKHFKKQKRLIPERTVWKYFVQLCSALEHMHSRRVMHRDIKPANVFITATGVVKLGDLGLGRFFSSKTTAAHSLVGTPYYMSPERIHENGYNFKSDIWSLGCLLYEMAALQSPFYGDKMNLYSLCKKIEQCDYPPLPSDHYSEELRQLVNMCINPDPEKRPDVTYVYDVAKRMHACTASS
# [9] = target: Serine/threonine-protein kinase Nek7 (Homo sapiens) (UniProt Q8TDX7); details: at 1 µM
# [10] = target: T4, Serine/threonine-protein kinase Nek9 (Homo sapiens) (UniProt Q8TD19); details: at 0.1 µM;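 further: reported value is the mean percent inhibition of NEK9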
# T4 sequence (whole entry): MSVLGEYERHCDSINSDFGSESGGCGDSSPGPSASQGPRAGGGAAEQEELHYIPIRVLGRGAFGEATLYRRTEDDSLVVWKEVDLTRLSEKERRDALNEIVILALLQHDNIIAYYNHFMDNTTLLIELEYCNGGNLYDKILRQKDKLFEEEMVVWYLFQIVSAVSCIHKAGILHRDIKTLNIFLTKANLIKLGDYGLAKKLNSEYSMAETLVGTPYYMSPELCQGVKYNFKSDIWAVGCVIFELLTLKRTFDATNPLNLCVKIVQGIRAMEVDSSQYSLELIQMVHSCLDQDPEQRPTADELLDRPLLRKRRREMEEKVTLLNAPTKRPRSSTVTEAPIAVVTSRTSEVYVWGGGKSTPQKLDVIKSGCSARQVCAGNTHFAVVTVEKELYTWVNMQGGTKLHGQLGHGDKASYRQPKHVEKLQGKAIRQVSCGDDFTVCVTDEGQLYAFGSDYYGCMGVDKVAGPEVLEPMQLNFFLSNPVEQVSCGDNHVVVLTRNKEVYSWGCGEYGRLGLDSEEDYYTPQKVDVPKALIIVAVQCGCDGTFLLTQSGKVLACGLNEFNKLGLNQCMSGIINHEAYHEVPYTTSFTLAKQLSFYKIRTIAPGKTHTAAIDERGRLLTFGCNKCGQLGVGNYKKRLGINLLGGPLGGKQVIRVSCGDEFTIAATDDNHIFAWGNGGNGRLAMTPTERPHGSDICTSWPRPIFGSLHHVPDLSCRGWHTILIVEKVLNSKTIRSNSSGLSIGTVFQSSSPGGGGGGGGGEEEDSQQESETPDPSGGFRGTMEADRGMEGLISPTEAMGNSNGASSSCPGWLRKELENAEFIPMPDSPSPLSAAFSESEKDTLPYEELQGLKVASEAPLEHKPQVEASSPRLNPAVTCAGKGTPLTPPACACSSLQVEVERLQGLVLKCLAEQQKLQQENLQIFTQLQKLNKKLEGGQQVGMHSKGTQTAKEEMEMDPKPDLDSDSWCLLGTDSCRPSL
structure (smiles),measurement,setting,value
CN(c1ccc(NC(=O)Nc2ccc(OC(F)(F)F)cc2)cc1)c1ccnc(Nc2cccc(S(N)(=O)=O)c2)n1,inhibition,[1],7.75%
same,inhibition,[2],0.8%
same,inhibition,[3],2.63%
same,inhibition,[4],2.68%
same,inhibition,[5],3.03%
same,inhibition,[6],1.81%
same,inhibition,[7],0.14%
same,inhibition,[8],1.37%
same,inhibition,[9],-1.48%
same,inhibition,[10],2.65%
